Drawing on PubChem BioAssay AID372 (MTDP, 2006), this text covers inhibition for 62 compounds.

Among all 100,000 compounds or so, about 770 (0.77%) were called active. Cut-off read from the data, not from the text of the source: active = inhibition above about 50%; inactive = the rest. What follows is part of a selection rich in actives, with near analogues and random picks from the rest.

The target in this test is Gag-Pol polyprotein (Human immunodeficiency virus type 1 group M subtype B (isolate HXB2)) (UniProt P04585). The test is described as follows: RNase H inhibition, HIV 1 Gag Pol polyprotein, FRET biochemical assay, screening (AID 372). The settings on record: HIV-1 RT RNase H, FRET RNA/DNA substrate fluorescence; at 10 µM; hits give high values.
As for `CC(C)(C)c1ccc(CNc2cc(N3CCOCC3)ccc2[N+](=O)[O-])cc1`, the inhibition (in general, how much of the control response was suppressed) is 0% (inactive). Take `Cc1cc(NC(=O)c2ccc(I)cc2)ccc1NC(=O)c1ccccc1`: the inhibition is 50% (active). In the case of `O=C(CN1CCSCC1)N/N=C/c1ccc(-c2ccccc2)cc1`, the inhibition is 7% (inactive). The value for `S=C(Nc1ccccc1)N1CCN(C(=S)Nc2ccccc2)CC1` was 9% (inactive); that for `COc1ccc(OCCCOc2ccccc2Br)cc1` was 12% (inactive). `O=C(O)c1cccc([N+](=O)[O-])c1C(=O)Nc1cccc(Cl)c1`: the inhibition was 7% (inactive).

Consider `COc1ccccc1N=Cc1c(O)n(-c2ccccc2F)c(=O)[nH]c1=O`, for which the inhibition is 8% (inactive). The value for `O=C(Nc1ccc(F)cc1F)c1sc2ccccc2c1Cl` was 16% (inactive).

Turning to `CCOc1ccc(/C=C2\SC(=S)N(Cc3ccccc3)C2=O)c(OCC)c1`, the inhibition was 12% (inactive).

For the compound `CCOc1ccc(NC(=O)c2c(NC(=O)c3ccco3)sc3c2CCCC3)cc1`, the inhibition is 4% (inactive).

For `O=c1nc(/C=C/c2ccc(-c3ccc(F)c(Cl)c3)o2)cc(C(F)(F)F)[nH]1`, the inhibition is 48% (inactive). Then `Cc1cc(C)c2oc(-c3ccc(NC(=O)/C=C/c4cccc([N+](=O)[O-])c4)cc3)nc2c1`, with 16% (inactive). `CCOc1ccc(N2C(=O)CSC2=S)cc1`: the inhibition was 0% (inactive). The value for `Cc1ccccc1C(=O)Nc1ccc2c(c1)C(=O)c1ccccc1C2=O` was 18% (inactive); that for `O=C1NC(=S)N(c2ccc(Cl)cc2)C(=O)/C1=C\c1ccc(Cl)s1` was 8% (inactive). Then `O=C(N/N=C/c1ccc([N+](=O)[O-])cc1)c1cc(-c2ccc3ccccc3c2)n[nH]1`, with 50% (active). The value for `Cc1nn(C)c(C)c1Sc1ccc(Br)cc1` was 37% (inactive); that for `Cc1cc(C)cc(NC(=O)Cc2ccccc2)c1` was 3% (inactive); that for `COc1cccc(/C=C2/SC(=O)N(CNc3ccc(I)cc3)C2=O)c1` was 51% (active). `Nc1ncc(Cc2ccc(F)cc2)s1`: the inhibition is 6% (inactive). The value for `COc1ccc(C(=O)NC(=S)Nc2ccc(-c3nc4cc(C)ccc4o3)c(O)c2)cc1` was 17% (inactive). The value for `COc1cccc(C(=O)NC(=S)Nc2ccc(-c3nc4cc(C)ccc4o3)c(O)c2)c1` was 53% (active).

For `O=C(Cc1ccccc1)Nc1ccc(C(=O)Nc2ccc(Cl)cc2Cl)cc1`, the inhibition was 59% (active).

Take `CCOc1ccc(C(=O)Nc2ccc([N+](=O)[O-])cc2OC)cc1Cl`: the inhibition was 14% (inactive). Then `CCOC(=O)c1c(NC(=O)c2ccc3c(c2)OCCO3)sc2c1CCCC2`, with 5% (inactive); and `Cc1ccc(Cl)cc1NC(=O)c1ccc(CN(c2ccccc2)S(C)(=O)=O)cc1`, with 10% (inactive); and `COc1cc(NC(=O)c2cc(Cl)c(OC)c(Cl)c2)ccc1NC(=O)c1cc2ccccc2o1`, with 52% (active). Then `Cc1cccc(C)c1NC(=O)c1ccc(N(C)S(=O)(=O)c2ccccc2)cc1`, with 57% (active).

Consider `CCOC(=O)c1cccc(Nc2ncnc3ccc(C)cc23)c1`, for which the inhibition was 0% (inactive). The value for `O=S(=O)(Nc1ccc(F)cc1F)c1ccc2ccccc2c1` was 15% (inactive); that for `O=C(c1nn2c(c1Br)NC(c1cccs1)CC2C(F)(F)F)N1CCOCC1` (configuration not stated) was 0% (inactive); that for `Cc1ccc(/C=C2\SC(=S)N(CCCC(=O)NCCc3ccccc3)C2=O)cc1` was 57% (active).

Take `N=C1S/C(=C\c2ccc3c(c2)OCO3)C(=O)N1c1ccc(F)cc1`: the inhibition is 43% (inactive). The value for `Cc1ccc(C(C)C)c(OCC(=O)Nc2cccc(Cl)c2C)c1` was 15% (inactive). `COc1ccc(N2CCSC2c2ccco2)cc1` (configuration not stated): the inhibition is 0% (inactive).

As for `CCOC(=O)c1c(NC(=O)c2ccc(S(=O)(=O)N3CCCCCC3)cc2)sc2c1CCC2`, the inhibition was 6% (inactive). On to `S=C(NCc1ccccc1)N/N=C/c1cccc(OCc2ccccc2)c1`, for which the inhibition was 12% (inactive).

Regarding `O=C(COc1ccc(Cl)cc1)Nc1ccc2oc(-c3ccc(Cl)cc3)nc2c1`, the inhibition is 54% (active). Then `C=CCOc1ccc(/C=C2/C(=O)NC(=O)N(c3ccccc3F)C2=O)cc1`, with 7% (inactive). Then `COc1ccc(Nc2ccc(C(F)(F)F)cc2[N+](=O)[O-])cc1`, with 7% (inactive). Then `Cc1cc2nc(-c3cccc(NC(=O)/C=C/c4ccco4)c3)oc2cc1C`, with 12% (inactive); and `COc1ccc(CNC(=O)C(=O)NCc2ccc(Cl)cc2)cc1`, with 15% (inactive); and `Oc1[nH]c2ccc(Br)cc2c1N=Nc1ccccn1`, with 2% (inactive). In the case of `CC(=O)c1cccc(N/C=C\C(=O)c2ccc(Cl)c(Cl)c2)c1`, the inhibition was 10% (inactive). Then `Clc1cccc(Cl)c1OCCCN1CCCCC1`, with 2% (inactive); and `CC(=O)N1c2ccccc2NC2=C(C(=O)CC(c3ccccc3)C2)C1c1cccnc1` (configuration not stated), with 7% (inactive); and `COc1ccc(C(=O)Nc2ccc(-c3nc4cc(C)ccc4o3)cc2)cc1Br`, with 23% (inactive). With `O=C(Nc1c(C(=O)Nc2ccc(Br)cc2)cnn1-c1ccccc1)c1ccco1`, the inhibition was 8% (inactive). The value for `Cc1ccc2nc(-c3ccc(NC(=O)/C=C/c4ccco4)cc3)oc2c1` was 11% (inactive); that for `Cc1cccc(N2C(=O)NC(=O)/C(=C/c3cccn3-c3ccc([N+](=O)[O-])cc3)C2=O)c1` was 54% (active); that for `O=[N+]([O-])c1ccc(OCCCN2CCCCC2)cc1` was 0% (inactive). As to `CCN(CC)c1ccc(NS(=O)(=O)c2ccc(Cl)cc2)cc1`, the inhibition was 28% (inactive). The value for `CCCC1CCC(c2ccc(C(=O)CCN(C)C)cc2)CC1` (configuration not stated) was 25% (inactive); that for `Cc1ccc(-c2c3c([nH]c(=S)c2C#N)CCCC3)o1` was 8% (inactive).

For the compound `CCOc1cc(/C=C2\SC(=S)N(c3ccc(F)cc3)C2=O)ccc1O`, the inhibition was 18% (inactive). For `CCc1ccccc1NC(=O)c1ccc(CN2CCc3ccccc3C2)cc1`, the inhibition was 7% (inactive). Then `COc1cccc(OCCCN2CCCC2)c1`, with 13% (inactive).

Turning to `N#C/C(=C/c1cccc(Cl)c1)C(=O)Nc1cccc(Br)c1`, the inhibition is 12% (inactive).

For the compound `O=C1NC(=S)N(c2ccc(Cl)cc2)C(=O)/C1=C/c1ccc(N2CCCC2)o1`, the inhibition is 10% (inactive). The value for `COc1ccc(C(=O)N2CCN(C(c3ccccc3)c3ccccc3)CC2)cc1OC` was 13% (inactive); that for `CCOc1ccc(/C=N/N2CCN(Cc3cccc4ccccc34)CC2)cc1OC` was 13% (inactive). Then `CN(C)c1ccc(/C=C2\C(=O)N(c3nc(-c4ccc(Cl)cc4)cs3)N=C2c2ccccc2)cc1`, with 37% (inactive).
